# Data reported in PubChem BioAssay AID488815 (Broad Institute, 2010).
# Results with a measured potency or affinity are listed apart. Records with an inconclusive call do not appear. Activity calls are given as the source filed them. The rule behind the calls is not given here.
# Biological target: CAAX prenyl protease 1 (Saccharomyces cerevisiae (strain ATCC 204508 / S288c)) (UniProt P47154)
# Test: yeast CAAX protease Ste24 inhibition – biochemical, S. cerevisiae, plate reader, cherry-pick, dose response (AID 488815)
# Details: series mostly up to 10 µM
# Sequence of CAAX prenyl protease 1 (Saccharomyces cerevisiae (strain ATCC 204508 / S288c)) (P47154 whole entry, looked up): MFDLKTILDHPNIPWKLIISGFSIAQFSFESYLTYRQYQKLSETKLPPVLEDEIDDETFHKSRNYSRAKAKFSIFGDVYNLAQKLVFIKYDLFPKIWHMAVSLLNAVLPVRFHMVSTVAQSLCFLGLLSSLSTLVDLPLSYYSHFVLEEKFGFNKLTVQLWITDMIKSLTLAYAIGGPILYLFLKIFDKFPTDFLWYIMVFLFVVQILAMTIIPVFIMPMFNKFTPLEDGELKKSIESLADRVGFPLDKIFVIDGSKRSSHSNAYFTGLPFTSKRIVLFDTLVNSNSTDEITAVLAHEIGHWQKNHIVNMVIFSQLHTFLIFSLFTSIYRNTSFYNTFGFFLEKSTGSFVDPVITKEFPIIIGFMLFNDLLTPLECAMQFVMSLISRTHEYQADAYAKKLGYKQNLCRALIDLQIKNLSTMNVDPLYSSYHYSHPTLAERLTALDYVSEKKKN
row,SMILES,outcome
1,CC(C)(C)C(=O)C[n+]1ccc(C(N)=O)cc1,inactive
2,c1cnn(Cc2cnc(N3CCOCC3)s2)c1,inactive
3,Cc1cccc(NC(=O)c2cc(S(=O)(=O)N3CCCCC3)c[nH]2)c1C,inactive
4,CC(=O)N(C)c1ccc(NC(=O)/C=C/c2ccccc2Cl)cc1,inactive
5,CCCCNC(=S)NNC(=O)CCn1cc(C)cn1,inactive
6,CC(=O)N1c2ccc([N+](=O)[O-])cc2NC(=O)CC1C (stereo not drawn),inactive
7,C=C(C)CSc1nc2sc3c(c2c(=O)n1-c1ccc(OC)cc1)CCN(C)C3,inactive
8,CN(C(=O)COC(=O)c1cn(-c2ccccc2)nc1-c1ccccc1)C1CCS(=O)(=O)C1 (stereo not drawn),inactive
9,CCCCn1c(=O)[nH]c(=O)c2c1nc(-c1ccc(OC)c(Br)c1)n2CC(C)C,inactive
10,CCCCOC(=O)Nc1nc(C)c(C(=O)OCC)s1,inactive
11,CCOc1ccc(OCC)c(NC(=O)c2nnn(CC(=O)Nc3cc(C)cc(C)c3)c2N)c1,inactive
12,CCCC(=O)N1CCN(c2ccc(NC(=O)c3cc4ccccc4o3)cc2Cl)CC1,inactive
13,O=C(O)CCCC[C@@H]1SC[C@@H]2NC(=O)N[C@@H]21,inactive
14,Clc1ccc(CN2CCc3c([nH]c4ccccc34)C2)cc1Cl,inactive
15,O=C(COc1ccccc1)Nc1cccc(-c2nc3cc4ccccc4cc3[nH]2)c1,inactive
16,O=C1CCN(Cc2ccccc2)CCN1[C@H](CSc1ccccc1)Cc1ccccc1,inactive
17,COC(C[C@H](O)C[C@H](O)[C@@H](C)OCc1ccccc1)OC,inactive
18,Cc1ccc(S(=O)(=O)c2cn(C)c3cc(N4CCOCC4)c(F)cc3c2=O)cc1,inactive
